± gives the standard deviation of the averaged measurements.
Legend:
Test in all cases: cell viability (% of vehicle); higher = less cytotoxic
HCI01 [1] = cells of a triple-negative basal-like breast cancer xenograft; details: 10 µM; 72 h
HCI03 = cells of an ER-positive luminal breast cancer xenograft; details: 10 µM; 72 h
HCI09 = cells of a triple-negative luminal androgen receptor type breast cancer xenograft; details: 10 µM; 72 h
HCI11 = cells of an ER-positive luminal breast cancer xenograft; details: 10 µM; 72 h
HCI13 = cells of an ER-positive luminal breast cancer xenograft; details: 10 µM; 72 h
HCI16 = cells of a triple-negative basal-like breast cancer xenograft; details: 10 µM; 72 h
UCD52 [2] = cells of a triple-negative basal-like breast cancer xenograft; details: 10 µM; 72 h
WHIM2 [3] = cells of a triple-negative basal-like breast cancer xenograft; details: 10 µM; 72 h
HCI01 [4] = details: 1 µM; 72 h
UCD52 [5] = details: 1 µM; 72 h
WHIM2 [6] = details: 1 µM; 72 h
WHIM30 [7] = cells of a triple-negative basal-like breast cancer xenograft; details: 1 µM; 72 h
WHIM30 [8] = details: 10 µM; 72 h

Structure (SMILES)	cell viability (HCI01 [1])	cell viability (HCI03)	cell viability (HCI09)	cell viability (HCI11)	cell viability (HCI13)	cell viability (HCI16)	cell viability (UCD52 [2])	cell viability (WHIM2 [3])	cell viability (HCI01 [4])	cell viability (UCD52 [5])	cell viability (WHIM2 [6])	cell viability (WHIM30 [7])	cell viability (WHIM30 [8])
CCCNC(C)C(=O)Nc1ccccc1C (centres undefined) [Prilocaine]	77.2 ± 50	145	102 ± 1.6	92	119.7 ± 0.81	108	79.7 ± 1.1	98.7 ± 19					
CNC(=O)C(Cc1c[nH]c2ccccc12)NC(=O)C(CC(=O)NO)CC(C)C (centres undefined)	141 ± 3.8	116	88.9 ± 9.2	129	92.5 ± 5.4	140	126 ± 16	105 ± 14					
CC(=O)Nc1ccccc1 [Acetanilide]	76.6 ± 44	163	99.2 ± 7.3	81.8	110 ± 8.1	138	75.2 ± 13	126 ± 14					
COc1ccc(Cl)cc1C(=O)NCCc1ccc(S(=O)(=O)NC(=O)NC2CCCCC2)cc1 [Glibenclamide]	103 ± 13	151	93.7 ± 16	93.2	108.2 ± 0.86	110	119 ± 3.5	134.7 ± 0.95					
COc1cc(Cc2cnc(N)nc2N)cc(OC)c1OC [Trimethoprim]	78.3 ± 37	144	91.1 ± 7.9	93	117 ± 22	120	95.4 ± 7.4	118 ± 7.3					
OCCN1CC(O)C(O)C(O)C1CO (centres undefined) [Miglitol]	68.9 ± 43	136	99.2 ± 8.7	92.4	113 ± 0.17	116	86.2 ± 7.9	95.7 ± 50					
NC(=O)OCC(COC(N)=O)c1ccccc1 [Felbamate]	71.2 ± 42	137	90.7 ± 10	95.3	103 ± 8.3	101	81.2 ± 7.7	99.5 ± 11					
O=c1[nH]cc(F)c(=O)[nH]1 [Fluorouracil (Adrucil)]	136 ± 18	112	75.1 ± 7.2	167	81.1 ± 6	151	139.3 ± 0.23	106 ± 20					
CC(O)C(=O)O.CC(O)C(=O)O.CN1CCN(c2ccc3c(c2)NC(=C2C(=O)N=c4cccc(F)c4=C2N)N3)CC1 [Dovitinib Dilactic acid]	43.1 ± 5.7		19.9 ± 0.23	66	79 ± 2.3	44.4	21.9 ± 2.9	52.2 ± 12	103	89.6	96.9	77.8	
Cc1c(OCC(F)(F)F)ccnc1CS(=O)c1nc2ccccc2[nH]1 (centres undefined) [Lansoprazole]	170 ± 24	160	97.4 ± 32	128	142 ± 24	144	190 ± 5.9						
NC(=O)c1ncn(C2OC(CO)C(O)C2O)n1 (centres undefined) [Ribavirin]	72.7 ± 49	148	92.7 ± 2.2	93.7	118 ± 9.9	110	96.4 ± 6.9	99.1 ± 46					
CC(C)(C)C(=O)OCOP(=O)(COCCn1cnc2c(N)ncnc21)OCOC(=O)C(C)(C)C [Adefovir Dipivoxil]	109 ± 43	148	62.7 ± 38	105	43.6 ± 9.2	129	101 ± 9.6	50.6 ± 3.7					
Cc1cnc(C(=O)O)c[n+]1[O-] [Acipimox]	76.1 ± 45	159	98.5 ± 17	78.9	90.4 ± 3.8	103	79.6 ± 5.9	108 ± 1.4					
CCN1CCN(C(=O)NC(C(=O)NC2C(=O)N3C(C(=O)O)=C(CSc4nnnn4C)CSC23)c2ccc(O)cc2)C(=O)C1=O (centres undefined) [Cefoperazone]	110.1 ± 0.54	158	120 ± 16	132	174 ± 9.6	104	131 ± 18	108 ± 22					
NS(=O)(=O)c1cc2c(cc1Cl)NC(C(Cl)Cl)NS2(=O)=O (centres undefined) [Trichlormethiazide]	104 ± 57	164	98.053 ± 0.0031	89.9	129.2 ± 0.42	186	142 ± 9.3	141 ± 8.7					
CC1CCN(C(=O)CC#N)CC1N(C)c1ncnc2[nH]ccc12.O=C(O)CC(O)(CC(=O)O)C(=O)O (centres undefined)	188 ± 8.3	151	77.7 ± 1.5	115	104 ± 9.7	141	109 ± 21	87.9 ± 3					
O=C(c1cc(Cc2n[nH]c(=O)c3ccccc23)ccc1F)N1CCN(C(=O)C2CC2)CC1	166 ± 50	112	72.2 ± 9.9	129	103 ± 5.2	166	117 ± 16	105 ± 6.3					
CCCCCCCN(CC)CCCC(O)c1ccc(NS(C)(=O)=O)cc1.CCCCCCCN(CC)CCCC(O)c1ccc(NS(C)(=O)=O)cc1.O=C(O)C=CC(=O)O (centres undefined) [Ibutilide Fumarate]	93.5 ± 15	121	105 ± 18	103	130 ± 10	117	96.8 ± 2	122 ± 3					128 ± 21
O=C(O)C=CC(=O)O.OCCOCCN1CCN(C2=Nc3ccccc3Sc3ccccc32)CC1.OCCOCCN1CCN(C2=Nc3ccccc3Sc3ccccc32)CC1 [Quetiapine Fumarate]	186 ± 14	91.6	81.6 ± 5.6	123	83 ± 0.84	163	78.8 ± 2	128 ± 7					154 ± 6.5
Cc1ncc([N+](=O)[O-])n1CCO [Metronidazole]	91.9 ± 32	135	90.8 ± 28	89.6	104 ± 9	133	77.3 ± 7.2	81 ± 16					131 ± 4.7
O=C([C@H](CCC/N=C(N)/N)NS(=O)(C1=C2NC[C@H](C)CC2=CC=C1)=O)N3[C@@H](C(O)=O)C[C@H](C)CC3 [Argatroban]	116 ± 7.1	130	98 ± 6.5	116	95.2 ± 6	96.6	80.3 ± 7.5	98.9 ± 18					132 ± 14

From the supplement of paper PMC6992640
